Screening data (PubChem)
The entries come from a sample that favours hits as a whole.
Luciferase inh: blocks Photinus pyralis firefly luciferase activity | actives 2.2% (n = 72,000) | Potency, µM (doses to about 57.1 µM), for the others: at the highest dose activity change, negative = inhibition, most hits filed as inhibitors | purified firefly luciferase, luminescence, 8 min | P08659; also: potency is read from the fitted curve at half-maximal effect; % is scaled to controls: 0 for no effect and ±100 for the full control effect; nearly all actives have a fitted effect of over 40% in size
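Here, luciferase activity is measured as luminescence following an 8 min room-temperature reaction at 10 uM ATP, pH 7.2. Every library sample is titrated.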
IMPase cell inh: membrane-permeable compound that blocks inositol monophosphatase; P97697; 120,000 tested, under 10 active; inhibition (IP1 accumulation), % at 46.1 µM; AID 901; CHO-M1 cells, IP1 accumulation, HTRF TR-FRET ratio; active = well fitted curve in the direction sought with a large enough effect in the signal ratio, not every such curve was filed as active; inconclusive = small, poorly fitted or top-dose-only effect, or a change in a side signal; inactive = no such curve, though single readings can be large or run the other way; the % refers to the signal ratio;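 also: cells stimulated with carbachol in lithium chloride buffer; plate controls were DMSO basal wells for no effect and reference inhibitor wells for full effect; higher means more IMPase inhibition seen as more IP1 and lower FRET ratio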
Target sequence (P97697 whole entry, looked up): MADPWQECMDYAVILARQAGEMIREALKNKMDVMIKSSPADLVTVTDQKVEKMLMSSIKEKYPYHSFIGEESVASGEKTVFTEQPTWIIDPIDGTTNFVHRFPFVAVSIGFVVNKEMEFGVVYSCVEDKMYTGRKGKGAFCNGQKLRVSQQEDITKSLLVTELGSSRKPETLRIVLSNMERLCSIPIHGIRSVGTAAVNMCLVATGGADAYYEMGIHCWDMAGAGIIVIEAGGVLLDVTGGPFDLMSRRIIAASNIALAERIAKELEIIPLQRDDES
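Cellular IMPase inhibition is scored as a rise in cytosolic IP1, detected by competitive TR-FRET between d2-labelled IP1 and a europium anti-IP1 antibody. M1-expressing CHO cells were stimulated with carbachol for 30 min at 37C, with lithium (50 mM LiCl) present in the buffer.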
p53ts 39C kill: kills p53ts cells at the nonpermissive temperature; H1299-p53A138V viability at 39C, ATP luminescence, 24 h; Potency, µM (top dose mostly 46.1 µM), without a hit: at the top dose activity change, negative = cell killing, actives largely listed as cytotoxic; actives 1.5% (n = 130,000); AID 902; also: potency is read from the fitted curve at half-maximal effect; % is scaled to controls: 0 for no effect and ±100 for the full control effect; nearly all actives have a fitted effect of over 55% in size
p53ts 32C kill: p53ts cell cytotoxicity, permissive temperature. H1299-p53A138V at 32C, ATP luminescence viability, 24 h. Potency, µM (top dose mostly 46.1 µM), inactives show at the highest dose activity change, negative = cytotoxicity, actives largely listed as cytotoxic. actives 0.93% (n = 130,000);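 also: potency is read from the fitted curve at half-maximal effect; 0% = DMSO and -100% = full killing by reference compound; nearly all actives have a fitted effect of over 55% in size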
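Cells: H1299 p53ts (A138V), 600/well, pre-incubated 16–30 h at 37C. Cpd up to 46 uM, 24 h, 32C. Readout: ATPlite luminescence, 20 min RT. Normalization: DMSO vs tamoxifen 100 uM. AC50 by Hill equation.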
Hsp90 Hop PPI: changes Hsp90-Hop TPR2A binding signal, up or down | AID 595 | Potency, µM (doses to about 57 µM), for inactives: at the top dose activity change, negative = inhibition | actives 0.44% (n = 71,000) | AlphaScreen TPR2A-His6 binding biotin-Hsp90 C-terminal peptide; active = well fitted curve in either direction with a large enough effect; inconclusive = small, poorly fitted or top-dose-only effect, or another doubt; also: potency is read from the fitted curve at half-maximal effect; % is scaled to controls: 0 for no effect and ±100 for the full control effect
IkB sig inh: suppresses IkB signaling in ABC-DLBCL reporter cells; ABC-DLBCL IkBa-CBG/CBR dual luciferase ratio, 4 h; response scale: scaled: untreated 0%, proteasome inhibitor 100%; Potency, µM (top dose mostly 57.1 µM), for inactives: top-dose IkBa stabilization activation; actives 0.04% (n = 110,000); AID 445; active = well fitted curve in the direction sought with a large enough effect in the signal ratio, not every such curve was filed as active; inconclusive = small, poorly fitted or top-dose-only effect, or a change in a side signal; the % refers to the signal ratio;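 also: potency is read from the fitted curve at half-maximal effect; the direction sought is a rising ratio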
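Luminescence ratio of IκBα-fused green versus native red beetle luciferase in OCI-Ly3 cells, 4 h post-doxycycline with compound; red signal alone, scaled from basal (0%) to zero light (-100%), flagged nonspecific or cytotoxic effects.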
Numbers without * were called inactive; ? = inconclusive; · = no result shown; [ ] = another dose, or the depositor's remark. Unless noted, calls follow the shape of the dose curve; as a rule, active = well fitted curve in the direction sought with a large enough effect; inconclusive = small, poorly fitted or top-dose-only effect, or another doubt; inactive = no such curve, though single readings can be large; an effect the other way counts as inactive or inconclusive.

SMILES	Luciferase inh	IMPase cell inh	p53ts 39C kill	p53ts 32C kill	Hsp90 Hop PPI	IkB sig inh
CCCC(=O)Nc1ccc(Br)cn1	·	5	·	·	·	·
COC(=O)[C@H]1[C@@H]2C[C@H]3c4[nH]c5ccccc5c4CCN3C[C@@H]2CC[C@@H]1O	0%[11.4 µM]	·	·	·	-3%	0%[11.4 µM]
COc1cc(C(=O)N2CCN(C(=O)COc3ccc4ccccc4c3)CC2)cc(OC)c1OC	7.9µM*	-2	-27%	?	-2%	1%
O=C(O)c1cccnc1C(=O)O	1%	-11	3%	11%	3.2µM*	0%
Clc1ccc2nc(-c3ccccc3)[nH]c2c1	·	0	13µM*	10µM*	·	·
CCOc1ccccc1Nc1nc(-c2cccc(Cl)c2)c2c(n1)-c1ccccc1OC2	·	·	13µM*	?	·	?
Cc1cc(C)cc(NC(=O)C(CC(C)C)NC(=O)C2CCCCC2)c1 (stereo not given)	·	·	-14%	10%	·	0%
COc1ccccc1N1CCN(Cc2cc(Br)c(O)c3ncccc23)CC1	6%	9	16µM*	-18%	-11%[2.3 µM]	?
COCCn1c(=O)c(-c2cn(C)c3ccccc23)nc2cnc(Oc3ccccc3)nc21	0%[11.4 µM]	·	-2%	1%	3.2µM*	1%[11.4 µM]
CC1CC(C)(C)Nc2ccc(OC(=O)c3ccco3)cc21 (stereo not given)	13µM*	9	10µM*	16µM*	-14%	?
Cc1ccc2nc(CN3CCN(S(=O)(=O)c4ccc(F)cc4)CC3)oc2c1	·	·	-1%	11%	·	2%
O=C(CSc1ncnc2sc3c(c12)CCCC3)c1ccccc1	·	12	16%	10%	·	·
O=C1c2ccccc2C(=O)N1c1ccc(Cc2ccc(N3C(=O)c4ccccc4C3=O)cc2)cc1	4%[11.4 µM]	·	-14%[9.22 µM]	0%[9.22 µM]	2%[11 µM]	2%[11.4 µM]
O=C(c1ccccc1)c1nnc(-c2ccccc2F)o1	4µM*	8	3%	-9%	1%	17%
CCc1ccc(NC(=O)c2cc(C)on2)cc1	7.9µM*	-2	?	?	5%	3%
N=c1n(CCO)c2ccccc2n1CCOc1ccc(F)cc1	·	3	-13%	-10%	·	?
CCOC(=O)c1ccc(NC(=O)c2nn(C)c3c2COc2ccccc2-3)cc1	·	·	28%	-1%	·	?
CN1CCN(C(c2cccnc2)c2ccc3cccnc3c2O)CC1 (stereo not given)	3%	11	13µM*	-25%	3.2µM*	?
Cc1ccc(-n2nc3c(N4CCC(C(=O)NC(C)c5ccccc5)CC4)nnc(C)c3c2C)cc1 (stereo not given)	·	·	16µM*	?	·	?
Oc1cc(CN2COc3ccccc32)c(O)cc1CNC1CCCCC1	-10%[11.4 µM]	·	2%[9.22 µM]	1%[9.22 µM]	-2%[11 µM]	3%[11.4 µM]
N#CCCn1c(=O)c(-c2ccc(F)cc2)nc2cnc(Oc3ccccc3)nc21	1%[11.4 µM]	·	-7%	-2%	-6%	-1%[11.4 µM]
COc1ccc2noc3c2c1C(=O)c1ccccc1-3	-6%	·	-15%	13µM*	?	?
Cc1c(N=c2c(=O)c3ccccc3c2=O)c(=O)n(-c2ccccc2)n1C	-28%	·	13µM*	10µM*	-7%	?
CCC(c1nnnn1Cc1ccccc1)N(Cc1ccco1)Cc1cc2cc(OC)ccc2[nH]c1=O (stereo not given)	1%	-18	-6%	-14%	-2%	4µM*
O=c1cc(CSc2nnc(Nc3ccccc3)s2)nc2sccn12	·	1	·	·	·	·
SMILES	Luciferase inh	IMPase cell inh	p53ts 39C kill	p53ts 32C kill	Hsp90 Hop PPI	IkB sig inh
O=C(Nc1ccc2nc(-c3ccco3)[nH]c2c1)c1ccco1	13µM*	4	16µM*	7.9µM*	0%	3%
COc1ccc(OC)c2sc(N3CCN(C(=O)C(C)(C)C)CC3)nc12	·	·	7.9µM*	16µM*	·	-2%
CCn1c(SCC(=O)Nc2ccc(N3CCOCC3)c(Cl)c2)nnc1-c1ccc(N)cc1	13µM*	3	-19%	-22%	-6%	?
Cc1nc(CC(=O)Nc2cccc(C)c2C)cs1	·	·	-11%	4%	·	1%
COc1ccc(-c2n[nH]c(C)c2-c2ccc(Cl)cc2)c(O)c1OC	-3%	1	?	13µM*	-14%	?
COC(=O)c1cccc(NC(=O)c2cccc(OC)c2)c1	?	2	?	?	-2%	3%
Cc1cc(/C=C2/C(=O)NN(c3ccccc3)C2=O)c(C)n1-c1cccc(O)c1	·	5	13µM*	·	·	·
Nc1ccc(-c2nc3ccc(-c4nc5ccccc5o4)cc3[nH]2)cc1	-3%	-29	0%	1%	12%	4%
Cc1cc(C)cc(Nc2cc(C(=O)NCCCN(Cc3ccccc3)C(C)C)c3ccccc3n2)c1	·	·	16µM*	-16%	·	?
Cc1ccc(C(C)C)c(OCC(=O)NCC2(N(C)C)CCCCC2)c1	·	·	7%	-12%	·	-1%
CCCCCCCCCCCCCCCC(=O)NCCc1ccc(O)c(O)c1	·	·	-15%	13%	·	·
Nc1ccc(S(=O)(=O)NCc2nccs2)cc1	4%[11.4 µM]	·	6%[9.22 µM]	3%[9.22 µM]	1%[11 µM]	2%[11.4 µM]
COc1ccc(NC(=O)Nc2ccccc2OCc2cc(=O)n3ccccc3n2)c(OC)c1	·	·	16µM*	?	·	-2%
COc1ccc2oc(-c3ccc(C)c(NC(=O)c4ccc(-c5ccccc5[N+](=O)[O-])o4)c3)nc2c1	·	·	10µM*	-20%	·	?
COc1ccc(N2CCN(CCCNC(=O)c3c(C)nn(-c4ccc(F)cc4)c3-n3cccc3)CC2)cc1	·	·	-29%	0%	·	?
COc1ccc(/C=C/C(=O)c2cccs2)c(OC)c1	·	3	5µM*	16µM*	·	·
CN(C)c1ncc2nc(-c3ccc(Cl)cc3)c(=O)n(C)c2n1	-6%[11.4 µM]	·	-4%	-5%	-3%	-3%[11.4 µM]
CCC(c1nnnn1Cc1ccco1)N(CCc1ccccc1)Cc1cc2cc(C)ccc2[nH]c1=O (stereo not given)	-5%	13	-13%	-11%	-6%	?
CN(C)CCN(Cc1ccco1)C(=O)c1cc2c(s1)-c1ccccc1OC2	·	·	13µM*	-9%	·	-1%
O=C(C1CCCCC1)N(Cc1cccnc1)c1nc2ccc(Cl)cc2s1	·	·	-10%	-2%	·	?
CCN(CC)C(=O)c1sc2nc(-c3ccncc3)[nH]c(=O)c2c1C	-11%	-5	-6%	-7%	0%	-1%
COc1ccc(CCNC(=O)CCc2cn(Cc3ccc(F)cc3)c3ccccc23)cc1OC	·	·	-6%	11%	·	0%
Cc1cc(C)cc(NS(=O)(=O)c2ccc(-c3cc(C)no3)cc2)c1	·	·	2%	15%	·	?
O=C(CC(Nc1ccc(F)cc1)C(=O)O)c1ccccc1 (stereo not given)	7.9µM*	8	-23%	?	-4%	?
CCCCCCCCCCCCCCCCCC(=O)O[C@H](CC(=O)O)C[N+](C)(C)C	-3%	13	?	?	-11%	-8%
O=C(c1cc(-c2ccc(F)cc2)on1)N1CCCC1	13µM*	-3	10µM*	16µM*	-6%	?
